The record followed here is PubChem BioAssay (NCATS).

Inconclusive results are not listed. The source made the active and inactive calls. Calls follow the shape of the dose curve; as a rule, active = well fitted cell-killing curve with a large enough effect; inconclusive = small, poorly fitted or top-dose-only effect, or effect the other way; inactive = no such curve, though single readings can be large or run the other way.
Potency is read from the fitted curve at half-maximal effect.

The test in a line: Quantitative highthroughput screen to assess conditional lethalithy of SEM cells grown in RPMI1640 with unreated serum (RPMI+s) (AID 1963883). Also: nearly all actives have a fitted effect of over 35% in size. The following applies: SEM B-ALL cells, CellTiter-Glo viability, 48 h; series mostly up to 45.8 µM; viability: at the top concentration. The source says:
Assay Provider: Jason Cantor Ph.D.
Department of Biochemistry
University of Wisconsin-Madison, Madison, WI, USA
Chemical screening studies have identified drug sensitivities across hundreds of cancer cell lines but most putative therapeutics fail to translate. Discovery and development of drug candidates in models that more accurately reflect nutrient levels in human blood is a major challenge. Here we performed high-throughput screens in conventional versus Human Plasma-Like Medium (HPLM) to identify compounds that were "missed" when screening using the artificial culture condition. Sets of conditional anticancer compounds spanned phases of clinical development and included non-oncology drugs were assessed. […] We also traced conditional phenotypes for several chemotherapeutics to availability of HPLM-specific metabolites and confirmed others for compounds whose reported targets are encoded by nonessential genes. Our findings establish generalizable strategies for exploiting conditional lethality in HPLM to reveal therapeutic candidates and mechanisms of action in cancer cells.
Described herein are the results of each viability screens against three cell lines: NOMO1 (an acute myeloid leukemia cell line); P12-Ichikawa (a T-cell acute lymphoblastic leukemia); and SEM (a B-cell ALL). Each assay was screened using 3 different cell culture media: homemade human plasma-Like medium with 10% dialyzed fetal bovine serum (HPLM+ds); RPMI1640 with 10% untreated FBS and 5mM glucose (RPMI+s); and RPMI1640 with 10% dialyzed fetal bovine serum and 5 mM glucose (RPMI+ds).
PROTOCOL TABLE (as described by Inglese J, Shamu CE and Guy RK. 2007)
SEQUENCE No. (e.g., 1, 2, 3, etc.); […] (e.g., Cells, Incubation, Reagent, etc.); VALUE and DESCRIPTION.
1; Cells; 5 uL; white, solid bottom 1536-well Greiner assay plate.
2; Compounds; 23 nL; Kalypsis pin tool (Wako USA) equipped with a 1536-well pin head to transfer to the assay plates.
3; Incubation; 48 hours; 37C incubation.
4; Reagent; 3 uL; CellTiter Glo (Promega).
5; Incubation; 5 min, room temperature
6; Detection; Luminescence, Viewlux PerkinElmer.
NOTES (numbers refer to Sequence numbers above)
1. Briefly, 5 ul of cell reagent was dispensed using a Multidrop Combi Dispenser. The NOMO1 and SEM cells were plated at 500 cells/well and the P12-Ichikawa line at 1000 cells/well.
2. After seeding the cells, 23 nL of MIPE 4.1 library compounds (in DMSO) were added to each plate using a Kalypsys 1536 Pintool dispenser. Bortezomib at final concentration of […] and DMSO were added to each plate as positive and negative controls respectively. For each screen, MIPE 4.1 compounds were added over an eleven-point concentration range […] in 3-fold dilutions.
3. Each plate was covered with a stainless steel gasketed lid to prevent evaporation and incubated for 48 hour at 37C, 95% relative humidity, and 5% CO2.
4-5. Three microliter CellTilter-GloTM luminescent substrate mix (Promega) reagent was added to the assay plate and incubated at room temperature for 5 min.
6. The luminescence signal was measured using a ViewLux (PerkinElmer) multiplate reader with a 2 second exposure time per plate. Data for each compound were normalized as percent viability such that measurements for DMSO and the empty well controls in each plate were defined as 100% and 0%, respectively.
A general note: In ATP-based viability assays light output follows the ATP content of the culture.
Consider `Cc1cnn(C)c1C(=O)Nc1cc(Nc2ccc3c(C=Cc4ccccn4)n[nH]c3c2)ccc1F`, for which the Potency was 3720 nM (active). The term viability denotes a read-out of living cells in per cent, often relative to untreated cells. As to `C[C@]12CC[C@H](O)CC1=CCC1C2CC[C@]2(C)C(n3cnc4ccccc43)=CCC12` (stereo not given in full), the “viability” value was 91.2% (inactive). For `O=C(NC1CCNCC1)c1[nH]ncc1NC(=O)c1c(Cl)cccc1Cl`, the Potency was 1320 nM (active). For `NC(=O)c1ccc(-c2nc(-c3ccc4c(c3)OCO4)c(-c3ccccn3)[nH]2)cc1`, the “viability” value is 89.7% (inactive). The same measure, in the same setting: for `CN(c1nccc(=O)[nH]1)C1CCN(c2nc3ccccc3n2Cc2ccc(F)cc2)CC1` the value was 104% (inactive). Take `COc1cc(C)c(Sc2cnc(NC(=O)c3ccc(CNC(C)C(C)C)cc3)s2)cc1C(=O)N1CCN(C(C)=O)CC1` (stereo not given): the Potency is 5260 nM (active). `COc1cc2nc(N3CCN(C(=O)c4ccco4)CC3)nc(N)c2cc1OC`: the Potency is 10500 nM (active). The same measure, in the same setting: under `COC1=C2C[C@@H](C)C[C@H](OC)[C@@H](O)[C@@H](C)C=C(C)[C@H](OC(N)=O)[C@@H](OC)C=CC=C(C)C(=O)NC(=CC1=O)C2=O` stands 8330 nM (active); under `C=CC(=O)Nc1cccc(Oc2nc(Nc3ccc(N4CCN(C)CC4)cc3)ncc2Cl)c1`, 833 nM (active); under `CN(C)C/C=C/C(=O)Nc1ccc(C(=O)Nc2cccc(Nc3ncc(Cl)c(-c4c[nH]c5ccccc45)n3)c2)cc1`, 186 nM (active). `COc1cc2nc(N3CCN(C(=O)C4COc5ccccc5O4)CC3)nc(N)c2cc1OC` (stereo not given): the “viability” value is 94.2% (inactive). On to `CN[C@H]1[C@@H](O)[C@@H]2O[C@@H]3O[C@H](C)CC(=O)[C@]3(O)O[C@@H]2[C@@H](NC)[C@H]1O`, for which the “viability” value was 104% (inactive).

In the case of `CCOC(=O)c1c(C)n(C)c2ccc(O)cc12`, the “viability” value is 99.7% (inactive). The same measure, in the same setting: for `COc1cc([C@H]2Oc3cc([C@H]4Oc5cc(O)cc(O)c5C(=O)[C@H]4O)ccc3O[C@H]2CO)ccc1O` the value was 102% (inactive). `CNC(=O)c1ccc(Nc2cc(Nc3ccccc3S(=O)(=O)C(C)C)c3cc[nH]c3n2)nc1`: the Potency was 1480 nM (active). For `CCc1cc(C(N)=S)ccn1`, the Potency is 8330 nM (active). Regarding `C[C@H](NC(=O)[C@@H](O)c1cc(F)cc(F)c1)C(=O)N[C@@H]1C(=O)N(C)c2ccccc2-c2ccccc21`, the “viability” value is 87.6% (inactive). For the compound `O=C(O)C(=O)Nc1cccc(C2=NN=N[N]2)c1`, the “viability” value was 100% (inactive).

Consider `Nc1ccn(C2CO[C@H](CO)O2)c(=O)n1` (stereo not given in full), for which the “viability” value is 62.4% (inactive). Turning to `C[C@@H]1[C@H](O)[C@@H](C)C=CC=CC=CC=CC=CC=CC=C[C@H](O[C@@H]2O[C@H](C)[C@H](O)[C@H](N)[C@@H]2O)C[C@@H]2O[C@](O)(C[C@@H](O)C[C@@H](O)[C@H](O)CC[C@@H](O)C[C@@H](O)CC(=O)O[C@H]1C)C[C@H](O)[C@@H]2C(=O)O`, the “viability” value is 102% (inactive). Same read-out and setting: under `Cc1cc2c(cc1C1(c3ccc(C(=O)O)cn3)CC1)C(C)(C)CCC2(C)C` stands 85.2% (inactive). Regarding `Clc1ccc2c(N3CCN(CCCN4CCN(c5ccnc6cc(Cl)ccc56)CC4)CC3)ccnc2c1`, the Potency was 7240 nM (active). `CCOC(=O)[C@H](CCc1ccccc1)N[C@@H](C)C(=O)N1CCCC1C(=O)O` (stereo not given in full): the “viability” value was 96% (inactive).

For `O=C(O)c1cc(=O)[nH]c(=O)[nH]1`, the “viability” value was 99.1% (inactive). As for `CNC1CCC(N(Cc2cccc(-c3ccncc3)c2)C(=O)c2sc3ccccc3c2Cl)CC1` (stereo not given), the Potency was 372 nM (active). Take `COc1c(C)cnc(Cn2cnc3c(Cl)nc(N)nc32)c1C`: the Potency is 264 nM (active). Take `OC[C@@H](O)[C@@H](O)[C@H](O)[C@@H](O)CO`: the “viability” value is 96.6% (inactive).

Regarding `C1Cc2[nH]nc(-c3nn[nH]n3)c2C1`, the “viability” value is 101% (inactive).

Regarding `CC(C)Cn1cnc2c(N)nc3ccccc3c21`, the “viability” value is 78.8% (inactive).

For `COc1ccc(-c2ccc3ncc4c(c3c2)n(-c2ccc(N3CCNCC3)c(C(F)(F)F)c2)c(=O)n4C)cn1`, the Potency is 20.9 nM (active).

As for `Cc1ccc(F)c(NC(=O)Nc2ccc(-c3cccc4[nH]nc(N)c34)cc2)c1`, the Potency is 10500 nM (active). For the compound `CC[C@H](C=C[C@@H](C)[C@H]1CC[C@H]2[C@@H]3CC=C4C[C@@H](O)CC[C@]4(C)[C@@H]3CC[C@]12C)C(C)C`, the “viability” value is 99.4% [at 23.2 µM] (inactive). For `Cc1cnc(CNC(=O)c2c(=O)c3ccc(N4CCCN(C)CC4)nc3n3c2sc2ccccc23)cn1`, the Potency is 2880 nM (active). Consider `CCCCCCNC(=O)n1cc(F)c(=O)[nH]c1=O`, for which the Potency is 16600 nM (active).

On to `C=C(C)[C@@H]1CC[C@]2(C)CC[C@]3(C)[C@H](CC[C@@H]4[C@@]5(C)CC[C@H](O)C(C)(C)[C@H]5CC[C@]43C)[C@@H]12`, for which the “viability” value was 104% (inactive). For the compound `C[C@@H]1CCN(C(=O)CC#N)C[C@H]1N(C)c1ncnc2[nH]ccc12`, the “viability” value was 107% (inactive). Turning to `C[C@@H](Oc1cc(-n2cnc3ccc(CN4CCN(C)CC4)cc32)sc1C(N)=O)c1ccccc1C(F)(F)F`, the Potency is 33.2 nM (active).

As for `COc1ccc(C(=O)CC(=O)c2ccc(C(C)(C)C)cc2)cc1`, the “viability” value is 93.7% (inactive). The same measure, in the same setting: for `CCOC(=O)[C@@H](N)CCC(=O)N[C@@H](CSCc1ccccc1)C(=O)N[C@@H](C(=O)OCC)c1ccccc1` the value was 80.4% (inactive). Still for that read-out and setting: under `CN(C)CCC=C1c2ccccc2C=Cc2ccccc21` stands 92.6% (inactive).
